Laboratory results published in PubChem BioAssay (NCI).
About 79,000 compounds went through this panel and 15% of them were active in at least one assay; those are over-represented in the sample as a whole. No stated cut-off is given here; in the data, active means growth inhibition above about 70%; inactive means the rest.

Key:
[1] = NCI Yeast Anticancer Drug Screen. Data for the rad50 strain (AID 155);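 further: 0% = growth of vehicle-only cultures of the same strain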; conditions: S. cerevisiae rad50 strain growth inhibition; at 50.0 µM; hits give high values
Summary of the method: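 Yeast carrying a defined DNA repair defect were exposed to test compounds, and growth was compared with vehicle-treated controls to give percent inhibition.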

[2] = NCI Yeast Anticancer Drug Screen. Data for the mec2-1 strain (AID 157); conditions: S. cerevisiae mec2-1 strain, at 50.0 µM, hits give high values
Summary of the method: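 Each compound was tested on mec2-1 yeast, a strain altered in DNA damage repair or cell cycle control. Growth inhibition is reported relative to vehicle.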

[3] = NCI Yeast Anticancer Drug Screen. Data for the sgs1 mgt1 strain (AID 161);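 further: 0% = growth of cultures given vehicle only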; conditions: S. cerevisiae sgs1 mgt1 strain, at 50.0 µM, hits give high values
Summary of the method: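 Inhibition of yeast growth, normalised to vehicle-treated controls, is reported for a strain bearing genetic alterations in DNA damage repair.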

[4] = NCI Yeast Anticancer Drug Screen. Data for the cln2 rad14 strain (AID 165);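 further: 0% = growth equal to vehicle treated cultures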; conditions: S. cerevisiae cln2 rad14 strain, at 50.0 µM, hits give high values
Summary of the method: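 Test compounds were added to cln2 rad14 yeast cultures; inhibition of growth was then determined by comparison with vehicle treatment.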

[5] = NCI Yeast Anticancer Drug Screen. Data for the bub3 strain (AID 167); conditions: S. cerevisiae bub3 mutant strain, at 50.0 µM, hits give high values
Summary of the method: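 Compounds were applied to a genetically altered yeast strain carrying a cell-cycle control defect. Growth inhibition was scored against vehicle-treated controls.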

[6] = NCI Yeast Anticancer Drug Screen. Data for the mlh1 rad18 strain (AID 175); conditions: S. cerevisiae mlh1 rad18 strain growth inhibition; at 50.0 µM; hits give high values
Summary of the method: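 Inhibition values reflect reduced growth of mutant yeast versus vehicle-treated controls following compound exposure; the mutations affect DNA damage repair.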

Measured: growth inhibition

COc1ccc(C2S/C(=C\c3cccc([N+](=O)[O-])c3)C(=O)N2NC(=O)Cc2ccccc2)cc1 (stereo unspecified)
inactive: [1] 0.65% | [2] -21.2% | [3] 3.85% | [4] -58.6% | [5] 36% | [6] 12.4%

CC1(C)OC(=O)c2ccccc21
inactive: [1] 30.1% | [2] 3% | [3] -5.05% | [4] -14.8% | [5] 1.35% | [6] 2.2%

COc1cc2c3c(c1)[nH]c(=S)n3C(=O)CS2
inactive: [1] -18.9% | [2] -30.1% | [3] -57.4% | [4] -16.7% | [5] -18.7% | [6] -40.9%

COc1ccc(/C(C)=N/[O-])cc1CS[n+]1ccccc1
inactive: [1] 15.1% | [2] 27.7% | [3] 47.4% | [4] -4.4% | [5] 59.2% | [6] 48.6%

CN(Cc1ccccc1)C(=O)c1ccccc1C(=O)O
inactive: [1] -9.2% | [2] -2.85% | [3] -4.75% | [4] -15.9% | [5] -4.95% | [6] 13.2%

CCOC(=O)/C(C#N)=C/c1ccc(Cl)cc1
inactive: [1] -5.3% | [2] -11.7% | [3] -13.1% | [4] 0.85% | [5] -34.4% | [6] -0.65%

C/C=C/C=C/C(=O)OCC
inactive: [1] 31.8% | [2] -2.25% | [3] -16.4% | [4] -2.4% | [5] 15.2% | [6] 14.3%

CC1(C)CC(O)CC(C)(C)N1.CC1(C)CC(O)CC(C)(C)N1.CC1(C)CC(O)CC(C)(C)N1.CC1(C)CC(O)CC(C)(C)N1.Cl.[Ti]
inactive: [1] -2.95% | [2] -4.45% | [3] 12.9% | [4] 17.8% | [5] 26.1% | [6] 10.5%

c1ccc(CCc2nccc3ccccc23)cc1
inactive: [1] 8.55% | [2] -0.55% | [3] -5.6% | [4] -0.9% | [5] 13.9% | [6] 1.1%

CC1CC/C(=N\O)CCCCC(=O)O1 (stereo unspecified)
inactive: [1] -3.45% | [2] -0.35% | [3] 2.15% | [4] -33.4% | [5] 2.9% | [6] 0.85%

C=CC(=O)OCC(C)(C)[N+](=O)[O-]
inactive: [1] 18.4% | [2] 15.7% | [3] 12.8% | [4] 2.35% | [5] -3.65% | [6] 1.55%

CCOC12CC(OC(=O)N1)C(C)C1OC1(C)C(OC(=O)C(C)N(C)C(C)=O)CC(=O)N(C)c1cc(cc(OC)c1Cl)C/C(C)=C/C=CC2OC (stereo unspecified)
inactive: [1] -21.1% | [2] -29.6% | [3] -30.9% | [4] -0.4% | [5] -20.4% | [6] -5.25%

COc1ccc(C(O)c2ccc(C)cc2)cc1 (stereo unspecified)
inactive: [1] -14.1% | [2] -4.2% | [3] -43% | [4] -27.6% | [5] -27.4% | [6] -17.3%

C=C(C)COc1ccc(C2OCC(CC)C(CCC)O2)cc1 (stereo unspecified)
inactive: [1] -4.3% | [2] -10.6% | [3] -7.5% | [4] -45% | [5] 5% | [6] -9.25%

CCC(CC)(SC(C)C(N)=O)C(C)=O (stereo unspecified)
inactive: [1] 0.35% | [2] 7.4% | [3] -16.3% | [4] -11.3% | [5] 5.75% | [6] 0.6%

CC(=O)N(C)c1ccccc1O
inactive: [1] 6.6% | [2] -10.1% | [3] -14.6% | [4] -33.2% | [5] 10.2% | [6] -19.9%

C[C@H]1S[C@@H](c2ccc(Cl)cc2Cl)N(NC(=O)c2ccncc2)C1=O
inactive: [1] 57.9% | [2] 45% | [3] 40% | [4] 46.9% | [5] 52.1% | [6] 39.3%

CC(=O)Nc1ccc(OCc2ccccc2)cc1[N+](=O)[O-]
inactive: [1] 20.5% | [2] -11.9% | [3] 9.75% | [4] 10.2% | [5] 6.85% | [6] 28.2%

O=C1NC2Cc3ccccc3C(C2)O1 (stereo unspecified)
inactive: [1] 2.8% | [2] -0.9% | [3] 1.85% | [4] -1.95% | [5] 15.9% | [6] 11.8%

O=C(O)C(c1ccccc1)C(O)C1CCCC1 (stereo unspecified)
inactive: [1] -2.9% | [2] -11.1% | [3] 1.05% | [4] -10.8% | [5] -7.3% | [6] -4.45%

O=c1ccn2n1Cc1ccccc1C2
inactive: [1] -25.9% | [2] -20.8% | [3] -17.9% | [4] 13.3% | [5] -6.05% | [6] -20.6%
